Results: PubChem BioAssay (EPA / NIEHS)
Where “and” joins values, the source holds several entries; their conditions need not be identical. Equal values may be shown once. Records with an inconclusive call do not appear. The source holds several records for some structures; these can differ, active in one and inactive in another. Calls of active or inactive are those of the source. How the source made its calls, unless noted: active means hit-call score of the fitted dose curve at least 0.9, where 1 is the maximum; inconclusive means response in the unintended direction; inactive means score below 0.9.

How the values were obtained:
[1] = target: human Androgen Receptor (AR), AR (gene 367) (UniProt P10275); test: NVS_NR_hAR: NovaScreen (NVS) Nuclear Receptor Binding Assay for human Androgen Receptor (AR) (AID 2283332)
human Androgen Receptor (AR), AR (gene 367), sequence (P10275 whole entry, looked up): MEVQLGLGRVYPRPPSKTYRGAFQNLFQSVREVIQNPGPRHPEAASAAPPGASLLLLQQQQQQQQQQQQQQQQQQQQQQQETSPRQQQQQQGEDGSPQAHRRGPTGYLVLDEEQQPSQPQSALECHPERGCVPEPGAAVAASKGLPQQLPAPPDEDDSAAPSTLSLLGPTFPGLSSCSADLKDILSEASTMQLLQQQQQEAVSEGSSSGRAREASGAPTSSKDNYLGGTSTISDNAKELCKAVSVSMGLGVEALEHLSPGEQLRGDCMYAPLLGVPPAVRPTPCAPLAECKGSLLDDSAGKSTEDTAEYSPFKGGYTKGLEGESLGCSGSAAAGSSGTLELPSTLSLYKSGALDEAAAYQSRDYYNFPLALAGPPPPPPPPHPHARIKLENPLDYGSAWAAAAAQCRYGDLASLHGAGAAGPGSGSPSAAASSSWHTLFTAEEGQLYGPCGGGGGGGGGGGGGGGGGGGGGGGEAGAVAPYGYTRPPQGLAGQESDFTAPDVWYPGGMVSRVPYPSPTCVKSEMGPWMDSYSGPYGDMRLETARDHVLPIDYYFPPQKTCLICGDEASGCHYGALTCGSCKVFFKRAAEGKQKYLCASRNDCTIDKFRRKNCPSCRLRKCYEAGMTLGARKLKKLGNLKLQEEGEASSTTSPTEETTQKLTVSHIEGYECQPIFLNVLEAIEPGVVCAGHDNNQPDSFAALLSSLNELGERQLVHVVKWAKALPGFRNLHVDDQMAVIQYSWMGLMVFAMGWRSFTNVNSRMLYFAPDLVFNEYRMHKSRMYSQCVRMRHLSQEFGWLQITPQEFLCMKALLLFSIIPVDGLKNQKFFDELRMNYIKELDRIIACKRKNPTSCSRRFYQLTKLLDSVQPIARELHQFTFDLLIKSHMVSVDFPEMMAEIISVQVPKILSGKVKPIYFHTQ
How it was run: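 Actives from a duplicate 25 uM single-point screen went on to concentration series. Read-out after 20 h was scintillation counting of displaced radioligand in LnCAP extract, with DMSO as baseline.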

[2] = target: rat Peripheral-type Benzodiazepine Receptor (PBR), Tspo (gene 24230) (UniProt P16257); test: NVS_MP_rPBR: NovaScreen (NVS) Membrane Protein Assay for rat Peripheral-type Benzodiazepine Receptor (PBR) (AID 2283335)
How it was run: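 Rat kidney membranes; radioligand binding with displacement, filter-based scintillation counting, 1 h incubation. Primary screen in duplicate at 25 uM, actives followed in concentration series; loss of binding vs DMSO.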

[3] = target: human Constitutive Androstane Receptor (CAR), NR1I3 (gene 9970) (UniProt Q14994); test: NVS_NR_hCAR_Antagonist: NovaScreen (NVS) Nuclear Receptor Binding Assay for human Constitutive Androstane Receptor Antagonism (CAR) (AID 2283344)
How it was run: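 Cell-free TR-FRET binding read 1 h after dosing, antagonist mode; loss of signal versus DMSO baseline. Primary screen in duplicate at a single 25 uM; actives retested in concentration series.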

[4] = target: chimpanzee Androgen Receptor (AR), AR (gene 747460) (UniProt O97775); test: NVS_NR_cAR: NovaScreen (NVS) Nuclear Receptor Binding Assay for chimpanzee Androgen Receptor (AR) (AID 2283346);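 further: radioligand displacement from AR measured by scintillation counting in a cell-free assay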
chimpanzee Androgen Receptor (AR), AR (gene 747460), sequence (O97775 whole entry, looked up): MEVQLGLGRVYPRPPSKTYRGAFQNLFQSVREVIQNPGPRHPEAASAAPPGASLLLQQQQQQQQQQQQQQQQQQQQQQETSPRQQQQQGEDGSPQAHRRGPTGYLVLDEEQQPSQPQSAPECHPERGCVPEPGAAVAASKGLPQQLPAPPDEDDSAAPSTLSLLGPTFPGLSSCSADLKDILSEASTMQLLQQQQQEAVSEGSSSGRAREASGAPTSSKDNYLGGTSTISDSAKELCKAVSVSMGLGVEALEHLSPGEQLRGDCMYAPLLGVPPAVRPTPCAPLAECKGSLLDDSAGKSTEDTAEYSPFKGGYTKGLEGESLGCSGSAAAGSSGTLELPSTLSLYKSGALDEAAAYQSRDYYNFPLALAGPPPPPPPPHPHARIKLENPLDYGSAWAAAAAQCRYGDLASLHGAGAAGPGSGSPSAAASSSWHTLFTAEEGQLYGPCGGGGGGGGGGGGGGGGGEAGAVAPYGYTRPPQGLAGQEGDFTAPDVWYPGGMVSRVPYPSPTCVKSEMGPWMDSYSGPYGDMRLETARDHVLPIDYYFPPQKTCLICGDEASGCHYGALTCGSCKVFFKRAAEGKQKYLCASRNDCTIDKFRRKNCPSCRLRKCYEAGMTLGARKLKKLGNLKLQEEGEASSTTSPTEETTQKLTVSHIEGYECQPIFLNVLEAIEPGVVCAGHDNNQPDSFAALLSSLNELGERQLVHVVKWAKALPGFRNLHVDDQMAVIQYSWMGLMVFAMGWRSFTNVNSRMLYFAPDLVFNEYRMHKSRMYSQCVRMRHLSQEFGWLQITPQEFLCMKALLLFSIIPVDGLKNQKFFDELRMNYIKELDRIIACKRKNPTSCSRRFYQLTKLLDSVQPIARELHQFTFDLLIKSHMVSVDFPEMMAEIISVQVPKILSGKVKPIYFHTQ
How it was run: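 Cell-free radioligand displacement using receptor protein extracted from Sf9/Sf21 cells; bound radioligand measured by scintillation counting 72 hours after chemical dosing. Loss of signal versus DMSO baseline indicates binding; primary screen single-concentration in duplicate at 25 uM, actives followed in concentration series.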

[5] = target: Estrogen receptor (Homo sapiens) (UniProt P03372); test: NVS_NR_hER: NovaScreen (NVS) Nuclear Receptor Binding Assay for human Estrogen Receptor (ER) (AID 2283348)
Estrogen receptor (Homo sapiens), sequence (P03372 whole entry, looked up, the tested form may be a part): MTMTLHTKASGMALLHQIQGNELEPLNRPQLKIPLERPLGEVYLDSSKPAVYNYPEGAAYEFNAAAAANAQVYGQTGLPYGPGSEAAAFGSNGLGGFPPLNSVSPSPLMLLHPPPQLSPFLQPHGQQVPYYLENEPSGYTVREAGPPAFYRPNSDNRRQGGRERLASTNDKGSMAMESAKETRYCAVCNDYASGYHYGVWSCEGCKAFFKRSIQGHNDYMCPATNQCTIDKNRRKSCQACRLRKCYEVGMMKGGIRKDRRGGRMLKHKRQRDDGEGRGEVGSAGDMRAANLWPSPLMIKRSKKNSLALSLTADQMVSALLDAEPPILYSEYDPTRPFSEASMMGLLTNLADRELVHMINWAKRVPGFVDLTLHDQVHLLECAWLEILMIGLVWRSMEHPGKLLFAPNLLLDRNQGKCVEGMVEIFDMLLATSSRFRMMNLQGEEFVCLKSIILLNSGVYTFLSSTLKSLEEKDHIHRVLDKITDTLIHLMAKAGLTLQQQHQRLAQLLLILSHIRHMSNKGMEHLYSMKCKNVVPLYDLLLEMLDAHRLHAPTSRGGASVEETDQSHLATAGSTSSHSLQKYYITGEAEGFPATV
How it was run: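 Cell-free radioligand binding with protein extracted from MCF7 cells; scintillation counting 18 hours after dosing. Loss of signal versus DMSO baseline read as displacement; primary single-concentration screen at 25 uM in duplicate, actives retested in concentration series.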

[6] = target: Bile acid receptor (Homo sapiens) (UniProt Q96RI1); test: NVS_NR_hFXR_Antagonist: NovaScreen (NVS) Nuclear Receptor Binding Assay for human Farnesoid X Receptor Antagonism (FXR) (AID 2283350)
How it was run: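 Cell-free TR-FRET ligand-binding read-out on human FXR (NR1H4) in antagonist mode, measured 1 h after dosing. Primary screen in duplicate at 25 uM, actives retested in concentration series; signal loss scored versus DMSO.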

[7] = target: Androgen Receptor/SRC-1 Co-activator, AR (gene 367) (UniProt P10275); test: OT_AR_ARSRC1_0480: Odyssey Thera (OT) 8-hour HEK293T Protein-Complementation Assay for Androgen Receptor/SRC-1 Co-activator (AID 2283354);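 further: hits raise the complementation signal above DMSO so AC50 marks enhancers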
Androgen Receptor/SRC-1 Co-activator, AR (gene 367), sequence (P10275 whole entry, looked up, the tested form may be a part): as the sequence (P10275 whole entry, looked up) above
How it was run: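 HEK293T cells stably expressing AR and SRC-1 fused to split Venus YFP fragments via (Gly4Ser)2 linkers were read 8 h after compound dosing. Complementation was imaged at 488 and 635nm, and nuclear/cytoplasmic fluorescence ratio (488nm) was taken over ≥400 cells; gain-of-signal versus DMSO.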

NCBI gene 100848466 = test: NVS_NR_bPR: NovaScreen (NVS) Nuclear Receptor Binding Assay for bovine Progextron Receptor (PR) (AID 2283343);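 further: actives lower bound radioligand signal below DMSO meaning displacement of the label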
How it was run: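 Bovine uterine membrane preparation, cell-free; radioligand competitive displacement measured by scintillation counting 18 hours after dosing. Loss of signal versus DMSO baseline indicates binding; primary HTS single concentration 25 uM in duplicate, actives followed in concentration series.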

[8] = target: Estrogen receptor (Homo sapiens) (UniProt P03372); test: OT_ER_ERaERa_1440: Odyssey Thera (OT) 24-hour HEK293T Protein-Complementation Assay for Estrogen Receptor-alpha/-alpha Homodimer (AID 2283349);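 further: hits raise fluorescence above DMSO for agonists and antagonists alike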
How it was run: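 Readout is the rise in mean fluorescence from reporter fragment complementation when ERα LBD (aa 310-547) units dimerize in HEK293T cells. Measured 24 h after dosing and analysed as increase over DMSO control.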

[9] = target: Estrogen receptor (Homo sapiens) (UniProt P03372); test: OT_ER_ERaERa_0480: Odyssey Thera (OT) 8-hour HEK293T Protein-Complementation Assay for Estrogen Receptor-alpha/-alpha Homodimer (AID 2283351);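 further: rise in fluorescence from reassembled reporter fragments on ERα LBD homodimer in nucleus or whole cell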
How it was run: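 The readout is complementation of fragments fused to the human ER alpha ligand-binding domain (aa 310-547), stably expressed in HEK293T cells. After 8 h of exposure, the increase in nuclear/cytoplasmic fluorescence was measured by laser scanning cytometry and fitted relative to DMSO.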

[10] = target: Estrogen receptor (Homo sapiens) + Estrogen receptor beta (Homo sapiens) (UniProt P03372+Q92731); test: OT_ER_ERaERb_0480: Odyssey Thera (OT) 8-hour HEK293T Protein-Complementation Assay for Estrogen Receptor-alpha/-beta Heterodimer (AID 2283352)
Estrogen receptor (Homo sapiens) + Estrogen receptor beta (Homo sapiens), sequence (P03372 whole entry, looked up): as the sequence (P03372 whole entry, looked up, the tested form may be a part) above
Estrogen receptor (Homo sapiens) + Estrogen receptor beta (Homo sapiens), sequence (Q92731 whole entry, looked up): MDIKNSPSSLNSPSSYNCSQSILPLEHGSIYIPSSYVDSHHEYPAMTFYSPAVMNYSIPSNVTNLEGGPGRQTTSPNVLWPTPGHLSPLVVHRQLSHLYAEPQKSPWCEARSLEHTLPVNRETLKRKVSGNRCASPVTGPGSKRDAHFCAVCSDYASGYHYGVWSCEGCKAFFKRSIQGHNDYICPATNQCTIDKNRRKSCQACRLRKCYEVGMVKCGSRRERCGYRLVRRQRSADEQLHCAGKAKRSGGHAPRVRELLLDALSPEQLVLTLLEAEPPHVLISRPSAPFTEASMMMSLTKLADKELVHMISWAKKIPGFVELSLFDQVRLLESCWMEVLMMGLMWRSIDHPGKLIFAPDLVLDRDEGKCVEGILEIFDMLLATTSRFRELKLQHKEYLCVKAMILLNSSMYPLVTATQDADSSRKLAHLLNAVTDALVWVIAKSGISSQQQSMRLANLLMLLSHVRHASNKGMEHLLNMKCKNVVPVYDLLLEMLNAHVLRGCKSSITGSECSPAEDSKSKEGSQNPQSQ
How it was run: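 Compound added to HEK293T cells carrying split-reporter-tagged ER-alpha and ER-beta LBDs, incubated 8 hours, then imaged by laser scanning cytometer. Signal rise in nucleus, or nucleus and cytoplasm, over vehicle was fitted in the positive direction.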

[11] = target: rat Mineralocorticoid Receptor (MR), Nr3c2 (gene 25672) (UniProt P22199); test: NVS_NR_rMR: NovaScreen (NVS) Nuclear Receptor Binding Assay for rat Mineralocorticoid Receptor (MR) (AID 2283355)
rat Mineralocorticoid Receptor (MR), Nr3c2 (gene 25672), sequence (P22199 whole entry, looked up): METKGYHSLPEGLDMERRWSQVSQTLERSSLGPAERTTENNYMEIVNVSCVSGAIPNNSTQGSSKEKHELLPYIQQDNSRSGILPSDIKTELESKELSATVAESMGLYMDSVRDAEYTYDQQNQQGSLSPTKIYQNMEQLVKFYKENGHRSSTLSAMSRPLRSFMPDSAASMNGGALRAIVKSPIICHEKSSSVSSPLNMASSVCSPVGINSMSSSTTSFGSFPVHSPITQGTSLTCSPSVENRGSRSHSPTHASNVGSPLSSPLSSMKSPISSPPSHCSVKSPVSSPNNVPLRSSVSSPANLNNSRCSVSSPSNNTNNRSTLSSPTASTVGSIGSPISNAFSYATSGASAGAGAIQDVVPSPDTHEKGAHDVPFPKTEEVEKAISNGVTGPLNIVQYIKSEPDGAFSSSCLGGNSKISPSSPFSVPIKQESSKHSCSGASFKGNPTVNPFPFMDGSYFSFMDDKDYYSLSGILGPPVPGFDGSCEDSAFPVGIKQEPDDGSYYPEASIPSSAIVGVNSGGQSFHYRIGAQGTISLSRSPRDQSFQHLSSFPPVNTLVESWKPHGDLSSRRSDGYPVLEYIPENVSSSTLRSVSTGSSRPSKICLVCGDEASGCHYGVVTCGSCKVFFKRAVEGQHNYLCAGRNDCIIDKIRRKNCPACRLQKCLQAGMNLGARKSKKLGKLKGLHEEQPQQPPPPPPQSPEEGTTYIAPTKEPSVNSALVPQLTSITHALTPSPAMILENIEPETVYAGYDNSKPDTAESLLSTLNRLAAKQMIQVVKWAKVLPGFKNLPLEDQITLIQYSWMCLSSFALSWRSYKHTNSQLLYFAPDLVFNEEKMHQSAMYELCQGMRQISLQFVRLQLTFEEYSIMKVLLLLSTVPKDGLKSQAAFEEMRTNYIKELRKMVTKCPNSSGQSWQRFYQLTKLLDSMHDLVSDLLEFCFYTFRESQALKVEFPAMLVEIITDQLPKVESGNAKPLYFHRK
How it was run: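 Cell-free radioligand binding to MR in adrenalectomized rat brain supernatant, scintillation counted 24 h after dosing. Loss of signal versus DMSO baseline marks displacement. Primary screen in duplicate at 25 uM; actives retested as concentration series.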

[12] = target: Glutamate receptor ionotropic, kainate 1 (Rattus norvegicus) (UniProt P22756); test: NVS_IC_rKAR: NovaScreen (NVS) Ion Channel Assay for rat Kainic Acid Receptors (KAR) (AID 2283334; active means hit-call score of the fitted dose curve at least 0.9, where 1 is the maximum; inactive means score below 0.9)
Glutamate receptor ionotropic, kainate 1 (Rattus norvegicus), sequence (P22756 whole entry, looked up): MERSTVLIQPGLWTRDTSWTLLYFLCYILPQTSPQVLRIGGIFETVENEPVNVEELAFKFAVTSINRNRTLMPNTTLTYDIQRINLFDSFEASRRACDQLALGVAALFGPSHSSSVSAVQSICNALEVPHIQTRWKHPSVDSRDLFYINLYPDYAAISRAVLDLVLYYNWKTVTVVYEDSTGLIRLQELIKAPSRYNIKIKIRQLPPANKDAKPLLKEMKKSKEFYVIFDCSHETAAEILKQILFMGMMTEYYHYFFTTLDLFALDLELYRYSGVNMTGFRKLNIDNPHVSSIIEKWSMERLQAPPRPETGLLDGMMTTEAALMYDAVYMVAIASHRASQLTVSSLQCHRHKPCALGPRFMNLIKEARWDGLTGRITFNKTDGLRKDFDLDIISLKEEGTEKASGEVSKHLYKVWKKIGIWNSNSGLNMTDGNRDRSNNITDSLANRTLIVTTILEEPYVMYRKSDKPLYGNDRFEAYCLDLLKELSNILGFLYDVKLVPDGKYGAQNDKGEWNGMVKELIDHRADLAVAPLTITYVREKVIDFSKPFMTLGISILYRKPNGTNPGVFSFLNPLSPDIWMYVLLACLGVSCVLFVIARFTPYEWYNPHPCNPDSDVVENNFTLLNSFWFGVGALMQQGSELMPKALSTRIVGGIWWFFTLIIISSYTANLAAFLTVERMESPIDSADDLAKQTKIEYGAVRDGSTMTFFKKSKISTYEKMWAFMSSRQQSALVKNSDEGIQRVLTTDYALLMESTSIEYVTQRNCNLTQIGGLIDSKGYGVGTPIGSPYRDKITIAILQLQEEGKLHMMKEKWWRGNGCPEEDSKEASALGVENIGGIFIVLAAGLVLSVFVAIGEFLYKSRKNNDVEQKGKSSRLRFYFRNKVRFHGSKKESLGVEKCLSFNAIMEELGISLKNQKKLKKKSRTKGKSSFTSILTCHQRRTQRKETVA
How it was run: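 Radioligand displacement binding using rat forebrain membranes, 1 h incubation, filter-based scintillation counting. Screened in duplicate at 25 uM, with actives retested in concentration-response up to 50 uM; fitted against DMSO.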

[13] = target: bovine Gamma-Aminobutyric Acid Type A Receptor Agonist (GABAR Agonist), GABRA1 (gene 780973) (UniProt P08219); test: NVS_LGIC_bGABAR_Agonist: NovaScreen (NVS) Ligand-Gated Ion Channel Assay for bovine Gamma-Aminobutyric Acid Type A Receptor Agonist (GABAR Agonist) (AID 2283338)
How it was run: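 Radioligand binding to bovine cerebellar membranes in agonist format, read by filter-based scintillation counting after 1 h. Primary screen in duplicate at 25 uM, with actives followed in concentration series. Gain of signal versus DMSO.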

[14] = system: guinea pig Histamine Receptor (H2), gene 100729734; test: NVS_GPCR_gH2: NovaScreen (NVS) G Protein-Coupled Receptor Assay for guinea pig Histamine Receptor (H2) (AID 2283342)
How it was run: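 Radioligand displacement on guinea pig striatal membranes, 1 h after dosing, filter-based scintillation counting; loss of signal versus DMSO. Single-point screen at 25 uM in duplicate, then concentration-response up to 50 uM.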

[15] = target: rat Glutamate, MK-801 Agonist Site (GluNMDA_MK801), Grin1 (gene 24408) (UniProt P35439); test: NVS_LGIC_rGluNMDA_MK801_Agonist: NovaScreen (NVS) Ligand-Gated Ion Channel Assay for rat Glutamate, MK-801 Agonist Site (GluNMDA_MK801) (AID 2283340)
How it was run: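 Radioligand binding at MK-801 site in rat forebrain membranes, 1.5 h incubation, filter-based scintillation counting. Initially 25 uM in duplicate; actives then run in concentration-response up to 50 uM, fitted for gain of signal versus DMSO.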

Measured: AC50

CC[C@H](c1ccc(O)cc1)[C@@H](CC)c1ccc(O)cc1
active: [1] 0.416 µM | [2] 822 nM and 258 nM | [3] 0.00229 µM | [5] 0.0334 nM and 2.46 nM and 2.68 nM | [6] 8.83 µM
inactive: [1] | [4] | [7]

C#C[C@]1(O)CC[C@H]2[C@@H]3CCC4=CC(=O)CC[C@@H]4[C@H]3CC[C@@]21C
active: NCBI gene 100848466 0.0183 µM | [4] 5.99 nM and 4.99 nM | [11] 500 nM
inactive: [8] | [9] | [10]

OCCC(F)(F)C(F)(F)C(F)(F)C(F)(F)C(F)(F)C(F)(F)C(F)(F)C(F)(F)F
inactive: [12] | [13] | [5] | [8] | [9] | [10] | [7]

CC[C@H](C)[C@@H](C(=O)O)n1sc2ccccc2c1=O
inactive: [12] | [8] | [9] | [10]

OC1CCC(C2CCCCC2)CC1 (stereo unspecified)
active: [4] 22.4 µM | [9] 81.9 µM | [10] 50 µM and 34.5 µM and 48.7 µM
inactive: [4] | [5] | [8] | [9] | [10]

C[C@@H]1C[C@H]2[C@@H]3CCC4=CC(=O)C=C[C@]4(C)[C@@]3(F)[C@@H](O)C[C@]2(C)[C@@]1(O)C(=O)COP(=O)(O)O
inactive: [14] | [5] | [8] | [9] | [10]
active: NCBI gene 100848466 10.5 µM | [4] 0.0307 µM | [11] 8.69 nM and 2.18 nM and 33.9 nM

ClC1=C(Cl)C(Cl)(Cl)C(Cl)=C1Cl
inactive: [15] | [5] | [8] | [9]

CC(C)(C)c1cccc(C(C)(C)C)c1O
inactive: [8] | [9]

COCC(C)O (stereo unspecified)
inactive: [8] | [9] | [11]
active: [5] 1.82 µM

CCOC(=O)CC(O)(CC(=O)OCC)C(=O)OCC
inactive: [8] | [9] | [10]

Oc1cccc(O)c1
inactive: [8] | [9] | [10]

C=C(C)C(=O)OCCC(F)(F)C(F)(F)C(F)(F)C(F)(F)C(F)(F)C(F)(F)F
inactive: [8] | [9] | [10]

CC(C)(C)CC(C)(C)c1ccc(O)c(-n2nc3ccccc3n2)c1
inactive: [5] | [8] | [9] | [10]

CCCCCCC(=O)O
inactive: [8] | [9]

CC(C)CCCCCCOC(=O)CCCCC(=O)OCCCCCCC(C)C
inactive: [8] | [6] | [9]

Nc1cccc2c(N)cccc12
active: [8] 11.9 µM
inactive: [9] | [10]

CC(=O)CC(C)(C)O
inactive: [8] | [9] | [10] | [7]
